Laboratory results taken from the supplement of paper PMC12632987.

T1: USP38, Q8NB14
T1 chain: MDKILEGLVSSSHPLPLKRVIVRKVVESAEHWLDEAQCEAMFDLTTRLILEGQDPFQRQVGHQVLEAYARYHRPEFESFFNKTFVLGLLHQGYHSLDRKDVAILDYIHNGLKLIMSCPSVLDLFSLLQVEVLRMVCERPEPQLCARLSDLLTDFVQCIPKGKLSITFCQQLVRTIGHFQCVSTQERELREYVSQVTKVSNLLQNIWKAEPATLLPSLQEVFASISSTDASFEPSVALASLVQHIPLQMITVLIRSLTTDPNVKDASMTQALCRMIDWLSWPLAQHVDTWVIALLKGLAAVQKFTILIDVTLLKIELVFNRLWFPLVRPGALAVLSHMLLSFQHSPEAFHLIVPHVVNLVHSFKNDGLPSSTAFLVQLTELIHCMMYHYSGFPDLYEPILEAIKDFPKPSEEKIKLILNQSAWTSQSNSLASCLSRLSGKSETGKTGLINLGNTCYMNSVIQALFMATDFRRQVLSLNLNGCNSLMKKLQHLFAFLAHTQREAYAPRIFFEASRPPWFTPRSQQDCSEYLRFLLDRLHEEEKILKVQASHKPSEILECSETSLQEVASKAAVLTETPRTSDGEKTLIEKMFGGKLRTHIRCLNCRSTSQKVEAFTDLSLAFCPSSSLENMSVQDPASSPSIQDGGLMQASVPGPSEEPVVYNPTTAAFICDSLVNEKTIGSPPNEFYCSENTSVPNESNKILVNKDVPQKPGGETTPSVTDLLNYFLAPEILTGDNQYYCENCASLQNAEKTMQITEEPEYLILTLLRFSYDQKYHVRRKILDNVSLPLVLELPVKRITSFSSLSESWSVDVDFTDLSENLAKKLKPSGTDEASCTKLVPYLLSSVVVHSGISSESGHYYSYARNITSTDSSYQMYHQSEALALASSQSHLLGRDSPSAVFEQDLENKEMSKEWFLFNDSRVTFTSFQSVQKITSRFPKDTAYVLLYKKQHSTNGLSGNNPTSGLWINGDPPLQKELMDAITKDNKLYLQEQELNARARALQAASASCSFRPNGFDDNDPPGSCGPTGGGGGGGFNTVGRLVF


Molecular target: T1, USP38, Q8NB14
Assay: median log2 fold change of GCK-ALFA target abundance (FLAG IP / Myc IP barcode read proportion) (log2 ratio); each designed protein is fused to an ALFA-tag nanobody in HEK293 cells to bring the named protein to FLAG-tagged glucokinase (GCK); Myc marks an untargeted standard; higher = target protein stabilised (more abundant)
Conditions: target protein: 3xFLAG-MCP-GCK-ALFA reporter; HEK293 landing pad (RPLP)
How it was run: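 The readout is target abundance, the per-binder median log2 ratio of FLAG to Myc barcode read proportions. It came from HEK293 landing-pad cells carrying a recombined ALFA-nanobody-fused binder library, induced with 2 μg mL^−1 doxycycline and transfected with a plasmid for a FLAG-tagged target and a Myc-tagged standard. After 48 h, lysates were immunoprecipitated with anti-FLAG and anti-Myc, and circular RNA barcodes were reverse transcribed, amplified and sequenced. Each barcode needed a proportion of at least 10^−7 in both replicates and each binder at least 3 barcodes per replicate, a pseudocount of 10^−6 was added, and the replicates were pooled.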

Row | Binder | median log2 fold change
1 | usp_38_diff_out_22_74_482 (protein) SAEAEAVAATKAEIEKLTAETLKKLDELYKEAKKYIEAGDYKNARRKLAEMDDLVTETVIYLNKVALAEGAVHDLALAKANEIRKKATEINEELEKLLKE | 0.312
2 | usp_38_diff_out_22_164_479 (protein) SEEEILEKLKEEIEKLAEETKKKLEELAKKAKENPEKKEEYLKQMRMLVIQTQQKMGDLIDEAAKKYNLSEETVEELRSHRTVQSLKVLNYLDELEKELE | 0.177
3 | usp_38_diff_out_22_164_481 (protein) KEEEIKEKLKKEIEEKIKETKKELDKLFAKAKADPEKKEEYIKEARMLLIKTQKELLELIEKTVKENNLSEETKEELRSFLTVQMLKLLNYLDEKEEELK | -0.692
4 | usp_38_diff_out_22_164_477 (protein) MEEKIKKEVKEKIEKIAEETKKKIDELFAEAKANPEKKEEYIKKARMLLIESNKEIKEYIEKTVKENNLSEETKEELNSHATVQNLKVLNYLDEKIEELK | 0.309
5 | usp_38_diff_out_20_123_457 (protein) MEKLKAEAEALLKRAEALLENAKQILKFVKAGVLSEEQVEEHIEMIEEHIKYLEEELKKLKAAAPELKELLEKVEKAIKETKKVREEIKKELEKRRKEKE | 0.24
6 | usp_38_diff_out_20_123_450 (protein) SEELREEAEELLRRAEQLLENSEQILKFVKAGVLSEETIKSHIEMIESQIKYIEEKIERLRKEDPSLEPLLEEVEKIREEVKKTLEEIKKAAEERKKEEA | 0.529
7 | usp_38_diff_out_1_9_444 (protein) DVRREIAEALLEALERGLEELERLRARAEAALAAGDLARAEALLRRLVRNARGLEAAAEDLIEMAKEIGDEELARRAEEILERARRLREEAEARLAELAA | -0.00975
8 | usp_38_diff_out_22_74_486 (protein) SAEAEEVAKIKAEIDKLVAELNAYLEKAKEEAEKAIAAGRLREARRIRAEMDDKVTDAIITLNKIALANGAIHDYALAKAQEIRDKSTKVFEEIDARLAA | -0.198
9 | usp_38_diff_out_20_123_451 (protein) SEELRKEAEELLKRAKQLLENAKQILKFVKAGVLSEETIEAHIKMIESQIKYIEEKIKELREKDPSLKPLLEEVEKVVKEVKETLKEIKEAAEKRRKEKA | 0.227
10 | usp_38_diff_out_22_74_487 (protein) SAAEKAQEEAKKKLEELLKEFNEELEKYLKEAKKAIEAGNLKEARRILGEFTSKFAELSSKIAKAAWEAELPLDEIQKIMTDLTKKAAEAVKEMEEAIKA | -0.392
11 | usp_38_diff_out_20_123_449 (protein) SEELRERAERLLRDAERLLENAKQILKFVEAGVLSEETVEAHIEMIEAHIEYIEREIERLRREDPSLAPLLERVERVLEEVKEVLEKIKEAAEKRKEEEK | 0.117
12 | usp_38_diff_out_20_123_452 (protein) AAALRAEAEALLARAQQLLENAEQVLKFVKAGVLSEETVEEHIEMFEAHIEYLEAERARLAAEAPELAPLLAQIDEAIAKAKEVLEKIKEELEKRREEEE | 0.438
13 | usp_38_diff_out_23_30_488 (protein) SPLEEAKKRLREAAEKARKEATEIKKKAEELKKKAENEYLKALANQVIDAANDFIEDLDIWLSRIDEYDEARLLRLTEYVEASLAHLKQLYEDLLKEFKK | 0.13
14 | usp_38_diff_out_1_162_44 (protein) AVEETLAQLEEALERAERLIEEAERALEEGDLERARELLDEAADTLGRAAQLLREARRLSRELSPEERARVRERLRELNERLDELIDRLTELEREVFLRE | 0.133
15 | usp_38_diff_out_20_123_448 (protein) SEALRARAEELLRRAEQLLENAKQILKFVKAGVLSEETVESHIKMIESQIEYIRREIERLRAEDPSLAPLLEEVERVVREVEEVLEEIKKAVEERKKEKA | 0.273
16 | usp_38_diff_out_22_74_484 (protein) SAEEEETEKLRKEIEERKAETLARLEELRAAARAALAAGDERAARRLLAELDDLVTDTVIWLNKVALAHGAIHDYALETALEIRERATAIVAELEAALAA | 0.0294

Row | Binder | median log2 fold change
17 | usp_38_diff_out_20_123_454 (protein) SEELRKEAEELLRRAEQLLENAEQILKFVKAGVLSLEKVEEHIKFIEEHIKYLEEKLKELKKKDKSLKELLEKIEELIKKTKEVLKEIKEAVEKRKKEAA | 0.308
18 | usp_38_diff_out_20_123_447 (protein) SEELRARAERLLRQAEQLLENAEQILKFVKAGVLSKETQKAHIEFIESQIETIRREIERLRAEDPSLAELLARIEEVLRKVEETLEEIKKAVEKREKEEA | 0.258
19 | usp_38_diff_out_1_162_45 (protein) KVEEVLEEAERLLEEAEKLIEAAEKALAAGDLETARKYLDEAWDKLGELAKLLREARRLRRELSPERQEEVRKRLRELEERADELIDRLTELETEVFLRE | -0.331
20 | usp_38_diff_out_1_162_46 (protein) EVEKLLEEAEKLLEEAKELIEKAKEAFKEGKLEEAEKYLDEAADKLGQLAKLLREARRLRRELSPERQEEVRKRLRELEERANELIDEYTELETEVFLAK | -1.08
21 | usp_38_diff_out_24_27_495 (protein) EEEKKKLLEKLIEKFEKILELAKKAVGADLATRIKLSSEIDELLEEARKLAKELGIPEVEKLVTQVAIQASIVLSGSEEMEEAIKEIEKIIEELKKLLKE | 0.368
22 | usp_38_diff_out_1_162_48 (protein) EVEELLKKAKEKLKEAKELIKKAKEALKAGDLETAKKYLDKAWDLLGELAKLLREARRKMRELSPEERKKVRKELKKLEEEADKLIDELTKLETEVFLKE | -0.368
23 | usp_38_diff_out_20_123_458 (protein) SSEALERAERLLRQAEQLLENAEQILKFVKAGALSEETVEEHIKFIETHIKYLEEELERLEEEHPELEELLERIREILERTRKVLEEIKKALEKRRKEKE | 0.0141
24 | usp_38_diff_out_20_123_446 (protein) MEEARERAERLLERARQLLENAKQILKFVKAGVLSKETIESNIKFIESQIEYLERERERLREEHPELEELLEEIDRVLEETREVLKEIKAAAAAREAAEA | 0.247
25 | usp_38_diff_out_22_74_483 (protein) SAEEAETEALKKEIDEKVKKTKEELDRLRAEAKAAIAAGRYREARRLLAEMDDLVTDTVIWLNKVALAHGAVHDYALAKANEIREYATKINAELEALLEA | 0.0676
26 | usp_38_diff_out_22_164_478 (protein) SEEEILKKVKEELEKLAEETKKELDKLFEEAKANPEKKEEYIQEAQMLIIKTQKEMNDYIEETVKKYNLSEETKEELKSHRTVLNLKVLNYLDEKIEELK | 0.187
27 | usp_38_diff_out_24_27_497 (protein) EEEKKEKLEKLIKKFEEILKLAKEAVGADLATRIRLSREIDELLEEARKLAEELGIEEVKKIVTEVAVKASIVLSGSEEMEEAIEEIEKLIEEAKKLLEE | 0.276
28 | usp_38_diff_out_1_9_443 (protein) SVDDVIIEALEKALEDGLKELKELEKKAEKALKAGDKAQAEALLKRLIRNAEGLIAAAKDAIKLAKKAGLEERAKRLEEMLKEAEKLLEEAKKKLKELKA | 0.0775
29 | usp_38_diff_out_22_74_485 (protein) SAEEEANAALRAEIDAKVADWNKYREEAERRIEEAIAAGRYREARRLLAELDDKTTDLIIWLNKQALANGAIHDYALAKAEEIRKKTTEVVERAEARLAA | -0.0773
30 | usp_38_diff_out_21_100_459 (protein) MEEIKKEIKEELEKAEKALKEAIKLLKEGAKKEEILKKLDEALSHLVRAQYLAAKISFELAHKISEIIDIVQEAKKLLDTDKEKALELLEKALKELKELK | -0.0676
31 | usp_38_diff_out_20_123_456 (protein) MEKAKEEAEKLLRRAKQLVENAEQVLKFVKAGVLSEEKAEEYIKSFEEHIKYIEKEVKKLKKEYPELKELLEEVEKEIKKAKKVLKELKEAVEKRKKEEE | 0.134
32 | usp_38_diff_out_20_123_455 (protein) SEELRERAERLLKRSKQLVENAKQILKFVKAGVLSEETVEEHIKFLEDLIKYFEEELERLKKEDPSLKELLEEVEAAIKEAKEVLKEIKEAAEKRKKEEE | 0.12
